POLK inh: blocks human DNA polymerase kappa activity | Q9UBT6 | purified Pol kappa, fluorescent DNA synthesis assay, 10 min | Potency, µM (highest dose often 107 µM), without a hit: at the highest dose activity, negative = inhibition, actives largely listed as inhibitors | 400,000 tested, 0.53% active | AID 588579; note: potency is the fitted concentration of half-maximal effect; % is set by controls: 0 for no effect and ±100 for the full control effect
Target sequence (Q9UBT6 whole entry, looked up): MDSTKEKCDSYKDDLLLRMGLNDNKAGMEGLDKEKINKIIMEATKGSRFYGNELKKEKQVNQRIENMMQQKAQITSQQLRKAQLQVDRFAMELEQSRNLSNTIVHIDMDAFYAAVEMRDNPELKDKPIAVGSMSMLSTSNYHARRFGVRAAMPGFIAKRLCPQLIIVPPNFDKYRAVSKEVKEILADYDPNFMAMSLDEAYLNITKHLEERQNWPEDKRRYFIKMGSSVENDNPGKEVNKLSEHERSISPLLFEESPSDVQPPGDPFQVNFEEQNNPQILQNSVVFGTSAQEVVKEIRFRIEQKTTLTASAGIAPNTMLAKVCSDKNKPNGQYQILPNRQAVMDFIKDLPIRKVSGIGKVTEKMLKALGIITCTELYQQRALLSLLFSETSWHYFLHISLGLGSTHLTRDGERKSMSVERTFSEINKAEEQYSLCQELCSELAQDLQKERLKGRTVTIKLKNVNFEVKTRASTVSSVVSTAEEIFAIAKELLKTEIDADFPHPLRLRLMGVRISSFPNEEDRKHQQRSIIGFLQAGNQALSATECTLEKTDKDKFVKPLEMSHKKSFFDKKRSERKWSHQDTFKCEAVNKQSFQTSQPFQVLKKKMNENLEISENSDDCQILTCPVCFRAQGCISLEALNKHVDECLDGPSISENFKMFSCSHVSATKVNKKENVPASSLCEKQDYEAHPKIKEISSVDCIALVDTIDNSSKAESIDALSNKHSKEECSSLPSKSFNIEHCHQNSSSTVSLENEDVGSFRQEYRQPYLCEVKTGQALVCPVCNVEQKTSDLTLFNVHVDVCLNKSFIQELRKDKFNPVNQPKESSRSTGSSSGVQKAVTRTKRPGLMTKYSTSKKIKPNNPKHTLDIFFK
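50 nM final substrate added after 15 min RT preincubation of 10 nM Pol kappa with compound; fluorescence read at 0 and 10 min.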
POLH inh: DNA polymerase eta (human) inhibition. Potency, µM (series often up to 114 µM), inactives show at the top dose activity change, negative = inhibition, usual class: inhibitors. 390,000 tested, 1.2% active. recombinant Pol eta, fluorescent DNA replication assay; note: potency is the fitted concentration of half-maximal effect; % is set by controls: 0 for no effect and ±100 for the full control effect
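Fluorescent replication assay: 50 nM final substrate added after a 15 min room-temperature compound preincubation with 10 nM enzyme. Signal taken at 0 min and again at 10 min.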
POLB inh: blocks human DNA polymerase beta activity; Potency, µM (doses to about 114 µM), inactives show top-dose activity change, negative = inhibition, hits mostly inhibitors; Pol beta primer extension/strand displacement, fluorescence kinetic; P06746; 340,000 tested, 1.3% active; note: potency is the fitted concentration of half-maximal effect; % is set by controls: 0 for no effect and ±100 for the full control effect
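Preincubation: enzyme (10 nM) with compound, 15 min, RT. Reaction: substrate added to 50 nM final. Reads: 0 and 10 min. Analysis: normalized, Hill fit.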
WRN helicase inh: blocks human WRN helicase; 360,000 tested, 0.46% active; Potency, µM (titrated, usually from 114 µM), for inactives: at the highest dose activity change, negative = inhibition, most hits filed as inhibitors; WRN helicase unwinding, fluorescent forked duplex, kinetic; Q14191; note: potency is the fitted concentration of half-maximal effect; % is set by controls: 0 for no effect and ±100 for the full control effect; nearly all actives have a fitted effect of over 55% in size
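WRN at 20 nM final was preincubated with compound for 15 min at room temperature; reaction started with 100 nM forked duplex oligonucleotide carrying fluorophore and quencher plus 2 mM ATP (final). Unwinding followed kinetically by red fluorescence (ex 525/em 598 nm).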
PI5P4Ka inh: PI5P4K alpha (human) kinase inhibition; P48426; PI5P4Kalpha enzyme, ADP-Glo luminescence, 60 min; hits give low values; max response, %; 330,000 tested, 1.2% active; active = max response of -50% or lower; inconclusive = between -30% and -50%; inactive = -30% or higher; note: value at the top dose of about 77 µM; % is set by controls: 0 for no effect and ±100 for the full control effect
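ADP-Glo luminescence end-point after a 60 min room-temperature kinase reaction. PI5P4Kalpha and substrate in HEPES pH 7.4 buffer with EGTA, 0.1% CHAPS and 5% DMSO; ATP at 5 microM final.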
Pol iota inh: DNA polymerase iota (human) inhibition. Q9UNA4. Pol iota fluorescent replication assay, 10 min. Potency, µM (series often up to 115 µM), for inactives: at the highest dose activity, negative = inhibition, most hits filed as inhibitors. 390,000 tested, 1% active; note: potency is the fitted concentration of half-maximal effect
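Fluorescent replication assay read twice, at 0 min and 10 min after adding 50 nM (final) substrate. Enzyme (10 nM) and compounds were first incubated 15 min at room temperature; enzyme-free buffer wells were negative controls.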
The depositor's hits bear a star; ? = inconclusive; . = no result given; [ ] = dose if it differs, or a comment. Only some compounds are listed: those with a hit (about 2.8% of all), similar ones and a draw of the others. Unless noted, calls come from the whole dose curve; as a rule, active = well fitted curve in the direction sought with a large enough effect; inconclusive = small, poorly fitted or top-dose-only effect, or another doubt; inactive = no such curve, though single readings can be large; an effect the other way counts as inactive or inconclusive.

SMILES | POLK inh | POLH inh | POLB inh | WRN helicase inh | PI5P4Ka inh | Pol iota inh
COC(=O)c1cccc(NC(=O)CSc2nc(O)c(-c3ccccc3)c(=O)[nH]2)c1 | ? | 25µM* | ? | -7%[11.6 µM] | -27 | ?
C#Cc1ccc([C@@H]2C=C(C(=O)O)O[C@H](OCc3ccc(CO)cc3)C2)cc1 | ? | 40µM* | 22µM* | -31% | -2 | ?
CCOc1ccc(NC(=O)C2CC(=O)N(c3ccc(C(C)C)cc3)C2)cc1 (stereo unspecified) | -3% | -17% | -6% | . | . | 29%
O=C(NCc1ccccc1)c1cc(C2COCCN2C(=O)c2ccc(Cl)cc2)on1 (stereo unspecified) | . | . | . | 0% | 7 | .
C=CCOn1c(=O)c(-c2ccc(OCC)cc2)[n+]([O-])c2ccccc21 | 5% | -25% | 0% | 2% | 4 | 180%
Cc1ccc(S(=O)(=O)NC(=O)C2(C)CCN2C(=O)Cc2cccs2)nc1 (stereo unspecified) | . | . | . | -5% | 3 | .
N#Cc1ccc(C(C(=O)NC2CCCCC2)n2c(=O)c(-c3ccco3)nc3ccccc32)cc1 (stereo unspecified) | . | . | . | -9% | -75* | .
N/C(=N\c1nc(CSc2nnnn2-c2ccccc2)cc(=O)[nH]1)Nc1ccccc1 | . | . | -1% | . | . | .
Cc1cccc(N2CCN(C(=O)Cn3sc4nc(C)cc(C)c4c3=O)CC2C)c1 (stereo unspecified) | -3% | -12% | 0% | 3% | -55* | 42%
CCOC(=O)c1c(C)[nH]c(-c2csc(N)n2)c1C | -6% | -8% | -12% | -10% | -2 | 36%
Fc1ccc(-[n+]2nc(Nc3ccccc3)sc2-c2c3ccccc3cc3ccccc23)cc1 | -4% | -12% | 8% | -5% | -63* | ?
CCOc1ccc(/C=C/C2=Cc3c(sc(NC(=O)CSc4n[nH]c(N)n4)c3C#N)C(C)(C)C2)cc1 | -23% | -7% | -1% | 45µM* | . | ?
C=C1c2c(Cl)ccc(O)c2C(O)=C2C(=O)[C@]3(O)C(O)=C(C(N)=O)C(=O)C(N(C)C)C3C(O)C12 (stereo partly specified) | 1.6µM* | . | . | . | . | .
CC1CCCC(C)N1C(=O)COC(=O)/C=C/c1ccco1 (stereo unspecified) | -5% | ? | . | -11% | 0 | ?
O=C1N=C(N2CCN(c3ccccc3)CC2)S/C1=C\c1ccco1 | -20%[60.1 µM] | ? | 13µM* | -8% | ? | 45µM*
C=CC[n+]1cccc2cccc(O)c21 | 3% | . | . | . | . | 13µM*
CCOC(=O)c1cc(-c2ccccc2)n(CCC(=O)NC2CCCCC2)c1C | -14%[60.1 µM] | -9% | 1% | . | . | ?
CCN=C1S/C(=C/c2ccc(-c3ccc(Cl)cc3C(=O)O)o2)C(=O)N1CC | -18% | 35µM* | 0% | -27% | -25 | -6%
COc1ccc2[nH]c(S(=O)Cc3ncc(C)c(OC)c3C)nc2n1 (stereo unspecified) | 3%[19.4 µM] | . | . | . | . | .
N#CC1=C(N)n2c(s/c(=C\c3ccco3)c2=O)=C(C#N)C1c1ccco1 (stereo unspecified) | 22µM* | 3.2µM* | 7.1µM* | 40µM* | -70* | 7.9µM*
Nc1c(-c2nc(-c3ccccc3)no2)nnn1CC(=O)Nc1cccc(F)c1 | -3% | -26% | 14µM* | . | . | 11%
Cc1ccc(NC(=O)CN2C(=O)CC(c3ccco3)Sc3ccccc32)cc1Cl (stereo unspecified) | 0% | -20% | ? | . | . | -21%
CCC(=O)N1CCc2cc(S(=O)(=O)NC(Cc3ccccc3)C(=O)Nc3cccc(OC)c3)ccc21 (stereo unspecified) | 2% | 0% | 23% | . | . | 6%
CCC(=O)O[C@@]1(C(=O)CCl)C(C)CC2C3CCC4=CC(=O)C=C[C@@]4(C)[C@]3(F)C(O)C[C@]21C (stereo partly specified) | -10%[60.1 µM] | . | . | . | . | .
CC(=O)Nc1ccc(Sc2ccc([N+](=O)[O-])o2)cc1 | -23% | 32µM* | . | -11% | -3 | ?
SMILES | POLK inh | POLH inh | POLB inh | WRN helicase inh | PI5P4Ka inh | Pol iota inh
CCN(c1ccccc1)S(=O)(=O)c1ccc(Oc2ccc(-n3ccnc3)cc2)nc1 | -10% | 4% | 40µM* | -8% | 0 | 9%
CCNc1ccc(Br)cc(C(=O)/C=C/c2ccc(Cl)cc2Cl)c1=O | ? | 14µM* | 13µM* | ? | ? | 8.9µM*
COc1ccc(-c2ccc(C(c3c(C)[nH][nH]c3=O)c3c(C)[nH][nH]c3=O)o2)c([N+](=O)[O-])c1 | -17% | -17% | ? | -29% | -2 | 11µM*
C=CCn1c(SCC(=O)NCCCC)nc2scc(-c3ccco3)c2c1=O | 40µM* | 10µM* | 22µM* | ? | -57* | 20µM*
CCN(c1ccccc1)S(=O)(=O)c1ccc2[nH]cc(C(=O)NCc3ccc(C)cc3)c(=O)c2c1 | -8%[60.1 µM] | ? | ? | . | . | 89µM*
CCCCOC(=O)C1=C(C)NC(=O)NC1c1cccc([N+](=O)[O-])c1 (stereo unspecified) | -3% | -9% | 3% | -9% | 1 | -19%
COc1cc(/C=N/n2c(-c3n[nH]c4c3CCC4)n[nH]c2=S)cc(OC)c1O | 5% | -9% | 8% | -12% | ? | 42%
NC(=O)C1CN(S(=O)(=O)c2ccc(Cl)cc2F)c2ccccc2O1 (stereo unspecified) | 2% | -20% | 63µM* | 7% | -4 | 10%
CN(C)C(CNS(=O)(=O)c1cc([N+](=O)[O-])ccc1Cl)c1ccco1 (stereo unspecified) | -31% | 50µM* | . | -4%[11.6 µM] | -18 | ?
Cc1oc2nc(SCC(=O)NC3CCCCC3)nc(N)c2c1C | -18% | -11% | . | -14% | 0 | -6%
CN(C)c1ccc(/C=C/c2cc[n+]([O-])cc2)cc1 | . | . | 0% | . | . | .
CC[n+]1ccc(/C=C/c2ccc(N(C)C)cc2)c2ccccc21 | ? | ? | 45µM* | 45µM* | ? | -29%
C/C(=N\OCC(=O)OCC(=O)NCc1ccccc1)c1ccc2c(c1)OCO2 | ? | 20µM* | . | ? | -11 | 40µM*
O=C(COC(=O)c1ccccn1)Nc1cccc(Cl)c1Cl | -10% | 0% | 4% | 7% | -6 | 10%
Cc1oc(/N=C/c2ccccc2)c(C#N)c1C | -4% | 12% | 1% | -2% | 3 | 131%
O=C1CC(N(CCc2ccccc2)C(=S)Nc2cc(Cl)ccc2Cl)C(=O)N1c1c(Cl)cccc1Cl (stereo unspecified) | -8% | -20% | 27% | -5% | 3 | -10%
C[C@H](NC(=O)CCCOc1ccc(Cl)cc1Cl)c1nnc2ccccn12 | 2% | -22% | 0% | 1% | 8 | 29%
Cc1cccc(-c2nc(SCCCOc3cc(C)c(Cl)c(C)c3)n3[nH]c(=O)cc3n2)c1 | -2% | 1% | 8% | . | . | -11%
CCOc1ccccc1NC(=O)CSc1nncc2ccccc12 | -6% | 6% | 14% | -12% | 3 | -5%
CC1=NN(c2ccc(Cl)cc2)C(=O)C1C(c1cccc(O)c1)c1c(C)[nH]n(-c2ccc(Cl)cc2)c1=O (stereo unspecified) | -20% | -13% | -2% | ? | -4 | 7%
CC1CCN(C(=O)Cn2cc(SCc3cccc(F)c3)c3ccccc32)CC1 | -6% | 3% | 8% | . | . | 6%

From PubChem
